Experimental data reported in PubChem BioAssay AID492998 (Southern Research Specialized Biocontainment Screening …, 2010).
The campaign covered roughly 2,300 compounds. About 550 (24%) were called active. The list is a sample of the results. Results with a measured potency or affinity are listed apart. Unmarked numbers belong to inactive results. The rule behind the calls is not given here.

Experiment: Vero E6 cell cytotoxicity, dose response, cytotoxicity control for non-replicating M. tuberculosis project, secondary assay (AID 492998);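 note: 100% = vehicle-treated cells and 0% = background wells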
Details: series mostly up to 20 µM; viability: at the top concentration
For Cc1cc(C=C2C(=O)NC(=S)NC2=O)c(C)n1C1CCCC1, the “viability” value was 85.3%. With CSc1nc2ccc(NC(=O)C3CC(=O)N(Cc4ccccc4)C3)cc2s1 (stereo not drawn) the “viability” value was 91.2%. With CC1CCN(CCc2nc3cc(NC(=O)COc4ccc(Cl)cc4)ccc3n2C)CC1 the “viability” value was 73.4%. For NC(=S)n1[nH]c(-c2ccc([N+](=O)[O-])cc2)c(N=Nc2ccc(O)cc2)c1=O, the “viability” value was 89.5%. For COC(=O)c1ccc(CSc2nnc(-c3ccncc3)o2)o1, the “viability” value was 92.3%. For CCOC(=O)COc1ccc(/C=C2\NC(=S)N(CC)C2=O)cc1, the “viability” value was 105%. For FC(F)(F)c1ccc(NCCc2ccccc2)nc1, the “viability” value was 101%. For O=C(COc1ccc(F)cc1)N/N=C/c1cccc2cccnc12, the “viability” value was 90.9%. In the case of O=C1/C(=C/c2cccs2)COc2ccccc21, the “viability” value is reported as 92.1%. For Brc1ccc(OCCCCN2CCCCC2)cc1, the “viability” value was 96.6%. For Cc1occc1C(=O)N/N=C/C(Br)=C\c1ccccc1, the “viability” value was 82.9%. With O=C(CN1CCCCC1)Nc1nnc(-c2ccc([N+](=O)[O-])cc2)s1 the “viability” value was 98%. In the case of N#Cc1nc(-c2cccs2)oc1NCCc1ccccc1, the “viability” value is reported as 104%. For COc1cc(N=c2ssnc2Cl)cc(OC)c1OC, the “viability” value was 83.2%. For O=C1Nc2cc(C(=O)NCCCN3CCOCC3)ccc2S/C1=C/c1cccc(Cl)c1, the “viability” value was 84.8%. With N=c1n(CCN2CCCCC2)c2ccccc2n1CC(=O)c1ccc(Cl)c(Cl)c1 the “viability” value was 72%. With COCCOC(=O)c1c(C)oc2ccc(OC(=O)c3ccco3)cc12 the “viability” value was 96.6%. With O=C(Nc1ncc(Cc2ccccc2)s1)C1=NCCN1 the “viability” value was 84.7%. With OCC#CCSc1nnc(-c2ccc(Br)cc2)o1 the “viability” value was 90.3%. For CCN(CC)c1ccc2c(c1)oc(=O)c1c(Cl)cc(=O)oc12, the “viability” value was 98.1%. For CN(CCOCCOc1ccc(F)cc1)Cc1ccccc1, the “viability” value was 81.2%. In the case of CCCCOC(=O)Cn1c(-c2ccccc2)nc2ccccc2c1=O, the “viability” value is reported as 100%. In the case of CCOC(=O)c1cc(-c2csc(COc3ccc(Cl)cc3)n2)on1, the “viability” value is reported as 97.1%. In the case of NC(=O)C1CCN(C2CC(=O)NC2=O)CC1 (stereo not drawn), the “viability” value is reported as 102%. In the case of CCC(C)n1c(=S)[nH]c2ccccc2c1=O (stereo not drawn), the “viability” value is reported as 96.8%. With Nc1ccc2nc3c(c(Cl)c2c1)CCCC3 the “viability” value was 72.4%. In the case of O=C(CCSc1nnc(-c2ccncc2)o1)Nc1ccc(Cl)cc1, the “viability” value is reported as 93.8%. In the case of CCOC(=O)C(C)(C)n1nnc(-c2ccc([N+](=O)[O-])cc2)n1, the “viability” value is reported as 93.6%. With CCC1(O)CC(c2ccccc2)=NN1C(=O)c1ccccc1F (stereo not drawn) the “viability” value was 91.2%. For Cc1cc(=O)n2cccc(O)c2n1, the “viability” value was 97.5%. With O=C(NNc1nc2cc3c(cc2s1)OCCO3)c1ccccc1 the “viability” value was 107%. For C/C(CC(=O)Nc1ccc(N(C)C)cc1)=N\NC(=O)c1ccncc1, the “viability” value was 102%. In the case of NC(=O)c1cccnc1Nc1cccc(F)c1, the “viability” value is reported as 93.6%. For CN(C)CCCn1c(=O)n(C2CCCCC2)c(=O)c2c3c(sc21)CCCCC3, the “viability” value was 78%. In the case of CN(C)CCNc1c2c(c(C#N)c3nc4ccccc4n13)CCCC2, the “viability” value is reported as 104%. In the case of COc1cc(/C=N/Nc2ccc(Cl)c(C(=O)O)c2)ccc1OC(=O)c1cccs1, the “viability” value is reported as 104%. For CC1=NN(C(=O)c2csc(C)c2C)C(O)(C(F)(F)F)C1 (stereo not drawn), the “viability” value was 108%. In the case of O=C(CCc1ccccc1F)N1CCN(c2ccccc2)CC1, the “viability” value is reported as 97.2%. With Cc1cc(/C=N\NC(=O)c2cccs2)c(C)n1-c1ccc2ncccc2c1 the “viability” value was 76.1%. In the case of O=c1cc(-c2ccccc2Cl)oc2c([N+](=O)[O-])c(O)cc(O)c12, the “viability” value is reported as 85.8%. With O=C(CCc1ccccc1)NC1C2CC3CC(C2)CC1C3 (stereo not drawn) the “viability” value was 91.7%. In the case of C/C(=N\NC(=O)c1cccc(Cl)c1)C1C(=O)c2ccccc2C1=O, the “viability” value is reported as 81.5%. With O=C(NC(=S)NCCc1ccccc1)c1ccccc1 the “viability” value was 100%. For C/C(=N\NC(=O)c1ccncc1)c1cc2ccccc2oc1=O, the “viability” value was 96.3%. For C/C(=N/NC(=O)c1cccc(C)c1)c1c(O)cc(C)oc1=O, the “viability” value was 98.4%. For CC1CCN(C(=O)COC(=O)c2cc3ccccc3cc2O)CC1, the “viability” value was 85.2%. In the case of O=C1/C(=C/C=C/c2ccccc2)Oc2c1ccc(O)c2CN1CCN(CCO)CC1, the “viability” value is reported as 96.3%. For O=C(COC(=O)C1CC2C=CC1C2)Nc1ccccc1 (stereo not drawn), the “viability” value was 96.3%. For COC(=O)c1cc2c(ccc3ccccc32)oc1=O, the “viability” value was 108%. With COc1ccc(-c2cc(=O)oc(-c3cccc(C)c3)n2)cc1 the “viability” value was 90%. With Cc1nn(-c2ccccc2)nc1C(=O)c1c(C)[nH]n(-c2ccccc2)c1=O the “viability” value was 86.6%. For O=C(OCc1c(Cl)cccc1Cl)c1ccccn1, the “viability” value was 91%. In the case of CCOC(=O)c1ccc(COC(=O)c2cc3ccccc3oc2=O)o1, the “viability” value is reported as 113%. With CC(=O)NCCOC(=O)Nc1sc(=S)n(C)c1C the “viability” value was 94.9%. With CC1CCN(C(=O)C2COc3ccccc3O2)CC1 (stereo not drawn) the “viability” value was 105%. In the case of Cc1csc(=Nc2cccnc2)n1CC1CCCCC1, the “viability” value is reported as 108%. With CC(C)N1CCc2c(sc(NC(=O)CCS(=O)(=O)c3ccccc3)c2C#N)C1 the “viability” value was 71.5%. For CNC(=O)COC(=O)c1ccc(-c2nc3ccccc3s2)s1, the “viability” value was 102%. With COCCCC1CCN(Cc2nc(-c3ccccc3)no2)CC1 the “viability” value was 94.4%. In the case of CC(C)(C)c1ccc(S(=O)(=O)NNC(=O)c2cc3ccccc3[nH]2)cc1, the “viability” value is reported as 86.8%. With CC(C)(C)CC(=O)NC(=S)NCc1ccco1 the “viability” value was 97.7%. In the case of CCOC(=O)COc1cc(N)c(Cl)cc1Cl, the “viability” value is reported as 106%. In the case of CCn1cc(C(=O)NC(C)C23CC4CC(CC(C4)C2)C3)cn1 (stereo not drawn), the “viability” value is reported as 90.4%. In the case of Cc1ccc(S(=O)(=O)N2CCC(C(=O)OCc3ccccc3)CC2)cc1C, the “viability” value is reported as 102%. With COc1ccc2c([N+](=O)[O-])c(N3CCCC3)[nH]c2c1 the “viability” value was 91%. In the case of Cc1ccc(OCCCCn2ccnc2)c([N+](=O)[O-])c1, the “viability” value is reported as 102%. In the case of Clc1ccc(-c2ccc(CNCc3ccccn3)o2)cc1, the “viability” value is reported as 88.3%. In the case of Clc1cccc(-c2ccc(CNCc3ccccn3)o2)c1, the “viability” value is reported as 101%. With CCCc1cc(NCCCn2ccnc2)n2nc(C)c(-c3ccccc3)c2n1 the “viability” value was 73.8%. With Fc1ccc(-c2ccc(CNCc3ccccn3)o2)cc1Cl the “viability” value was 110%. For O=C(Oc1ccccc1)c1cc2ccccc2o1, the “viability” value was 101%. With Cc1cc(C(=O)NNc2ccc(Cl)cc2)no1 the “viability” value was 105%. With COc1cccc(C(=O)C2CCCN(CC3=Cc4cc(OC)ccc4OC3)C2)c1 (stereo not drawn) the “viability” value was 97.2%. In the case of N/C(=N\OC(=O)c1cccs1)c1ccccc1, the “viability” value is reported as 91.9%. With C=CCN(CC=C)C(=O)Cc1ccc(F)cc1 the “viability” value was 104%. With O=[N+]([O-])c1ccc(Nc2ccccc2O)c2nonc12 the “viability” value was 111%. With Cc1ccc2[nH]c(C)c(CCNC(=O)c3cc4cc([N+](=O)[O-])ccc4oc3=O)c2c1 the “viability” value was 85%. For CC(NC(=O)c1cc2cc(Br)ccc2oc1=N)c1ccccc1 (stereo not drawn), the “viability” value was 90.7%. For CCOCCOC(=O)COc1ccc2c(-c3ccccc3)cc(=O)oc2c1, the “viability” value was 94.9%. In the case of CC1=NN(C(=O)c2ccc(C)o2)C(O)(c2ccccc2)C1 (stereo not drawn), the “viability” value is reported as 98.4%. For O=C(NC1CCCC1)c1nc2c(nnn2Cc2cccc(Cl)c2)c(=O)[nH]1, the “viability” value was 95.9%. With N=c1oc2ccccc2cc1C(=O)NC1CCCCCC1 the “viability” value was 98.4%. For CC(=O)c1ccc(-n2cc(-c3ccc(C(C)(C)C)cc3)[n+]3c2SCCC3)cc1, the “viability” value was 98.5%. For O=C(NCC(c1cccs1)N1CCOCC1)c1cc([N+](=O)[O-])cc([N+](=O)[O-])c1 (stereo not drawn), the “viability” value was 78.3%. For COc1ccc([N+](=O)[O-])c(S(=O)(=O)c2ccc(Cl)cc2)n1, the “viability” value was 92.8%. In the case of COC(=O)CCCCCN1C(=O)/C(=C\c2ccncc2)SC1=S, the “viability” value is reported as 75.8%. In the case of COc1ccc(-c2noc(-c3cc4ccccc4oc3=O)n2)cc1, the “viability” value is reported as 97.7%. For CCN(CC)c1ccc2cc(C(=O)NCc3ccc(F)cc3)c(=N)oc2c1, the “viability” value was 80%. With O=C(Nc1ccccc1F)c1ccc(Br)o1 the “viability” value was 104%. With O=C(Nc1nc2c(Cl)cccc2s1)c1ccc([N+](=O)[O-])o1 the “viability” value was 76.2%. With COc1ccccc1OCC(=O)N/N=C/C=C/c1ccc([N+](=O)[O-])o1 the “viability” value was 73.2%. For Cc1ccccc1NC(=O)c1nc[nH]c1C(=O)NCc1ccccc1, the “viability” value was 97.9%. For COc1ccccc1NC(=O)c1cnc(SC)nc1, the “viability” value was 105%. For N=c1oc2ccc(Cl)cc2cc1C(=O)NC1CCCCCC1, the “viability” value was 99.1%. For COc1cc2c(cc1OC)CN(CCC(=O)c1ccc(Br)cc1)CC2, the “viability” value was 88.3%. For CC1(C)C[C@H]2C=C(C=O)[C@]3(C=O)C[C@]3(C)[C@H]2C1, the “viability” value was 96.4%. In the case of CCc1ccc(C(=O)COC(=O)c2ccc(Cl)nc2)cc1, the “viability” value is reported as 105%. With O=C(OCc1nnc(-c2ccccc2)o1)c1ccc(Br)o1 the “viability” value was 92.2%. For Nn1c(SCCOc2ccc(Cl)cc2)nnc1-c1cccnc1, the “viability” value was 94.8%. In the case of COc1ccc(C(=O)COC(=O)c2ccc([N+](=O)[O-])s2)cc1OC, the “viability” value is reported as 84.3%. With COc1cc(C=O)ccc1OCCOCCOc1ccc(Cl)cc1 the “viability” value was 103%. In the case of COC(=O)CCc1nc2c(C#N)c(-c3ccc(Cl)cc3)ccn2n1, the “viability” value is reported as 105%. With O=C(Nc1ccc(Br)cc1)c1cc([N+](=O)[O-])cc([N+](=O)[O-])c1 the “viability” value was 98.3%. With O=C(NCC1CCCCC1)c1ccco1 the “viability” value was 101%. With Oc1ccccc1-c1nnc(COc2ccccc2)o1 the “viability” value was 78.1%. In the case of O=[N+]([O-])c1ccc(CN2CCN(c3ccc(Cl)cc3)CC2)o1, the “viability” value is reported as 108%. With Cc1ccc(CCC(=O)Nc2ccc(C)c(C)c2)o1 the “viability” value was 103%. With Cc1cccc(NCCC(=O)c2ccc([N+](=O)[O-])cc2)c1C the “viability” value was 75.4%. In the case of COc1ccc(NC(=O)c2ccc(-c3ccc([N+](=O)[O-])cc3)o2)cc1OC, the “viability” value is reported as 106%. For CC12CN3CC(C)(CN(C1)C3c1ccc([N+](=O)[O-])o1)C2 (stereo not drawn), the “viability” value was 92.9%. In the case of CC1CC(C)CN(C(=O)COC(=O)c2ccc([N+](=O)[O-])o2)C1 (stereo not drawn), the “viability” value is reported as 96.2%. For Cc1cccc(NC(=O)c2n[nH]c([N+](=O)[O-])c2Br)c1C, the “viability” value was 102%. In the case of Cc1cccc(CSc2nnc(-c3ccco3)o2)c1, the “viability” value is reported as 99.6%. With CC(C)(C)c1ccc(OCCCC(=O)NC2=NCCS2)cc1 the “viability” value was 86%. With Cc1ccc(NC(=O)COc2ccccc2)cc1Cl the “viability” value was 101%. With O=C(NCCC1=CCCCC1)c1coc(=O)c(Br)c1 the “viability” value was 106%. With O=C(COC(=O)c1ccc(Br)o1)Nc1ncc([N+](=O)[O-])s1 the “viability” value was 105%. For COC(=O)c1ccc(COC(=O)CCS(=O)(=O)c2ccc(C)cc2)cc1, the “viability” value was 99.5%.
